The text below walks through data of the supplement of paper PMC3656093.

± gives the standard deviation of the averaged measurements. The full ranking holds about 1,900 compounds; the median of “CD40L-induced NF-kB luciferase activity, plate-corrected, relative to DMSO (0) and IKK inhibitor VII (-100) controls” is about 0.032, and the lowest 2% start at about -26. This excerpt belongs to a sample that is enriched for the lowest values.

This assay deals with BL2-NFkB-Luc. Nature of the assay: CD40L-induced NF-kB luciferase activity, plate-corrected, relative to DMSO (0) and IKK inhibitor VII (-100) controls (% normalized activity); higher = more NF-kB reporter activity (less inhibition). The note with it: 9.4 µM; stimulus: tCD40L 64 ng/ml; 4.5 h. Here is the method: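 BL2 B cells with a stable NF-kB response-element luciferase reporter (BL2-NFkB-Luc), 384-well. Cells were pre-incubated with compound at 9.4 uM for 1 h at 37 C, then stimulated with 64 ng/ml trimerized CD40L for 4.5 h; luciferase was read with Steady-Glo. Signal was normalised per plate in Genedata (median DMSO neutral control = 0, median IKK inhibitor VII at 50 uM = -100) with Assay Median plate-pattern correction; duplicate plates.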
As for `Cc1ccc(C=NNc2nc(C(C)(C)C)cs2)o1`, the “CD40L-induced NF-kB luciferase activity” value was 37 ± 13.

As to `CCn1c(=N)c(C(=O)NC)cc2c(=O)n3cccc(C)c3nc21`, the “CD40L-induced NF-kB luciferase activity” value is 0.825 ± 8.5.

On to `CC1CCCC(C)N1NC(=O)c1ccc(Cl)c(S(N)(=O)=O)c1` (stereo not drawn), for which the “CD40L-induced NF-kB luciferase activity” value was found to be 4.34 ± 1.3.

Take `CCOCC(=O)Nc1ccccc1C(=O)N1CCOCC1`: the “CD40L-induced NF-kB luciferase activity” value stood at -5 ± 1.

As for `CC(=O)O[C@H]1CC[C@H]2[C@@H]3CCc4cc(O)ccc4[C@H]3CC[C@]12C`, the “CD40L-induced NF-kB luciferase activity” value is -3.39 ± 3.8.

In the case of `Cc1ccccc1C(=O)Oc1ccc(Sc2ccc(O)cc2)cc1`, the “CD40L-induced NF-kB luciferase activity” value is 2.2 ± 3.6.

With `CC(=O)Oc1ccc(C2OC(=O)c3ccccc3N2C(C)=O)cc1` (stereo not drawn), the “CD40L-induced NF-kB luciferase activity” value was -32.9 ± 1.

Consider `CCc1cc2c(=O)c(-c3ccc(F)cc3)c(C)oc2cc1OCC(=O)O`, for which the “CD40L-induced NF-kB luciferase activity” value is 1.94 ± 0.96.

Regarding `c1ccc(Cn2nnc3cnccc32)cc1`, the “CD40L-induced NF-kB luciferase activity” value is 3.11 ± 1.1.

In the case of `COc1ccc2[nH]cc(C3N4CC5(C)CN3CC(C)(C4)C5=O)c2c1` (stereo not drawn), the “CD40L-induced NF-kB luciferase activity” value is 2.08 ± 1.7.

As for `CN(CCc1cnn(C)c1)Cc1nc(CC2CC2)no1`, the “CD40L-induced NF-kB luciferase activity” value was -0.906 ± 0.31.

Regarding `C[C@@H]1C[C@H]2[C@@H]3CCC4=CC(=O)C=C[C@]4(C)[C@@]3(F)[C@@H](O)C[C@]2(C)[C@@]1(O)C(=O)COP(=O)(O)O`, the “CD40L-induced NF-kB luciferase activity” value is -2.27 ± 0.67.

In the case of `C[C@]12CCC(=O)C=C1CC[C@@H]1[C@@H]2[C@@H](O)C[C@@]2(C)[C@H]1CC[C@]2(O)C(=O)COC(=O)CCC(=O)O`, the “CD40L-induced NF-kB luciferase activity” value was -23.2 ± 7.1.

Consider `O=C1[C@@H]2CSCN2C(=O)CN1Cc1ccc(F)cc1`, for which the “CD40L-induced NF-kB luciferase activity” value was found to be -0.473 ± 5.9.

Consider `COc1ccc(-c2cc(=Nc3ccc(C)cc3)c3ccccc3o2)cc1`, for which the “CD40L-induced NF-kB luciferase activity” value is 2.07 ± 3.

Regarding `CC1(C)c2ccccc2N2CC(=O)N(CC(N)=O)C21C` (stereo not drawn), the “CD40L-induced NF-kB luciferase activity” value was determined as 1.75 ± 1.9.

As for `COc1ccccc1/C=C/C(=O)OCCN1CCOCC1`, the “CD40L-induced NF-kB luciferase activity” value was found to be 2.92 ± 4.6.

Take `COc1ccc(C2=CC(=O)C=CC2=O)cc1`: the “CD40L-induced NF-kB luciferase activity” value worked out at -5.93 ± 5.3.

Consider `COc1cccc(OC)c1C(=O)Nc1nc2ccc([N+](=O)[O-])cc2s1`, for which the “CD40L-induced NF-kB luciferase activity” value amounted to 3.34 ± 5.3.

Consider `C[C@]12C[C@H](O)[C@H]3[C@@H](CCC4=CC(=O)CC[C@@]43C)[C@@H]1CC[C@@H]2C(=O)CO`, for which the “CD40L-induced NF-kB luciferase activity” value was -19.6 ± 8.2.

Take `CC(=O)[C@H]1CC[C@H]2[C@@H]3CCC4=CC(=O)CC[C@]4(C)[C@H]3[C@H](O)C[C@]12C`: the “CD40L-induced NF-kB luciferase activity” value is -10.6 ± 14.

As to `CC1CNCCN1S(=O)(=O)c1cccc2cnccc12` (stereo not drawn), the “CD40L-induced NF-kB luciferase activity” value was -26.1 ± 6.3.

Turning to `CC(=O)OCC(=O)[C@@]1(O)CC[C@H]2[C@@H]3CCC4=CC(=O)CC[C@]4(C)[C@H]3[C@@H](O)C[C@@]21C`, the “CD40L-induced NF-kB luciferase activity” value is -31.1 ± 6.7.

`COc1cc2c(cc1OC)C(=S)NC(C)(C)C2`: the “CD40L-induced NF-kB luciferase activity” value is -9.01 ± 2.9.

Turning to `CN(C)CCOc1ccccc1Cc1ccccc1`, the “CD40L-induced NF-kB luciferase activity” value turned out to be 0.196 ± 5.

For `CCCCC[C@H](O)/C=C/[C@@H]1[C@@H](CCCCCCC(=O)O)[C@@H](O)C[C@H]1O`, the “CD40L-induced NF-kB luciferase activity” value was -29.5 ± 5.2.

On to `COc1ccc(-c2coc3cc(OC(=O)N4CCOCC4)ccc3c2=O)cc1`, for which the “CD40L-induced NF-kB luciferase activity” value was determined as 5.32 ± 1.2.

Take `O=C1CCCC(=O)C1=Cc1c[nH]c2ccccc12`: the “CD40L-induced NF-kB luciferase activity” value was -7.53 ± 0.79.
